Experimental data published in the supplement of paper PMC6555819.

test system: LXRa homodimer (NR concentration 270 nM); assay: PBM binding z-score (relative to random genomic background probes); higher = stronger binding; sequences stand for … in GC…GCGATTGACAGCGTAGAATGAAGG
How it was run: (§1)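 Binding z-scores take random background probes as their reference. They come from custom Agilent 4×180K protein-binding microarrays incubated 1 h with ligand-free nuclear receptor dimers, with antibodies against each partner (one per run) detecting binding. Scanned fluorescence was regression-normalized.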

| Sequence | PBM binding z-score |
| --- | --- |
| CGTCAGAGTTCAAGGTAACGTAACAGAAAGCAGC | 1.85 |
| ATCTCTAGGTAACTAAGTTCAGTGAATGCCGAAC | 1.22 |
| GCGACTGCGGCAAAGCAGGTTACCATAAGGTTGG | -0.713 |
| GCTGCTAGATCAGGTTGGTCAGCTAACGGGTACG | -0.323 |
| CCTCGGAGTACAGAAGGTCAGAGCTGTCCGCTTT | 1.46 |
| TTACCAAGGTGAAGGTCTTTGATCCCTCTGTAGA | -0.405 |
| TAGCCTAGGACATTCAGGGGCCAGTATAGAAAGC | -0.456 |
| GCGACTGGGGCATTAGCAGGTTACCATAACTTAA | 0.0141 |
| ATACCACGGTGATCGTGAGGTCGTTGATACTAAC | 0.899 |
| TCTGCTAGGTCAGTTGGTCAGCTTACGAGCTGCC | -0.755 |
| TCGAGTAGGTTAGTCGGGACATTCAGCCAACATA | -0.222 |
| GCAGACAGGTGAAACGCAGGTAAGTCAGGGTGGC | -0.679 |
| GCAGACAGGTGAAACGCCGGTAACTCAGGGTGGC | -0.611 |
| TCATATAAGTAAATGCTAGGTGAAAGTCCGATCT | 0.543 |
| TCATATAGGTAAAGGTGATAGTCGAACGATATGA | -0.19 |
| CCTTACGGGTCAACGTTATAGCACGGGTGGTACG | -0.0163 |
| TAGCCTAGGTCAGATCGGGCCAGTACACGCTATA | -0.186 |
| AGAACGAGGCCACGCTGAGTTGATAGCAGAGTAG | -0.521 |

test system: LXRb:RXRa (NR concentration 270 nM, RXRa partner concentration 90 nM); assay: as above
How it was run: as §1

| Sequence | PBM binding z-score |
| --- | --- |
| TGTAGTTGGTCAAAGGTCACACACTCGAAATGCG | 5.42 |
| GCGACTGGGGCACCAGCAGGTTACCATAACTTAA | 0.0821 |
| CCTATTAGTTGACCATAAGGGCAACCGGAGCTCG | 0.404 |
| CCTACTGGGCCCTCAGGTCATTGATATCAACGTT | 1.2 |
| AACTCTAGGTAAAGTTCAGTGAAAGATCGATAGA | 1.06 |
| TCTATTAGTTGAAGCGCAACCGACGAGTCCGTTT | 0.375 |
| TCTATTAGTTTAAGGGCAACCGACGAGTCCGTTT | 1.32 |
| TAGCCTAGGTCAGATCGGGTCAGTATACGCTATA | 2.43 |
| GCGACTGGGGCATCAGCAGATTACCATAACTTAA | 0.0496 |
| TGTCAAAGTTCAAATGTAACGTAAGTATCCACAC | 4.79 |
| ATACCAAGCTGATCGTGAGGTCGTTGATACTAAC | 0.818 |
| CCCAGTAGGTTATGGGGCATTCAGGCAACGGTGA | -0.0107 |
| TAGCCGAGGTCAGATCGGGCCAGTATACGCTATA | 3.74 |
| AATACAGGGTCATCGGAGGCCAGAGTACGCACAG | 4.98 |
| CCTTACGGGTCTCGAGGTTATAGCACGACGAGCG | 0.31 |
| CCTGCTAGGTCATAGTCAGCTAATCTACAGTATG | 1.7 |
| GCGGCTAGGTCAACTGATGGTCAGCTAAAGCTCG | 1.99 |
| CGTACAGGGTCAGCTAGGCCAGAGTAGGGACGGC | 1.94 |
| ATCTCAAGGTAACAAGTTCAGTGAAAGAGAGGAC | 0.971 |
| ATCTAAAGGTCGAGGTGAGTATAGAGAAAGGGAA | 3.06 |

| Sequence | PBM binding z-score |
| --- | --- |
| AGACAAAGTTCACTAGGTAACGTAAGATTCAGCT | 3.12 |
| CCTTACGGCTCACTGACAGGTTATAGCATTTGGA | 0.294 |
| CGTCAGAGTTCAAGGTAACGTAACAGAAAGCAGC | 3.2 |
| ATCTCTAGGTAACTAAGTTCAGTGAATGCCGAAC | 1.02 |
| GCGACTGCGGCAAAGCAGGTTACCATAAGGTTGG | -0.429 |
| GCTGCTAGATCAGGTTGGTCAGCTAACGGGTACG | -0.953 |
| CCTCGGAGTACAGAAGGTCAGAGCTGTCCGCTTT | 1.54 |
| TTACCAAGGTGAAGGTCTTTGATCCCTCTGTAGA | 0.371 |
| TAGCCTAGGACATTCAGGGGCCAGTATAGAAAGC | -0.243 |
| GCGACTGGGGCATTAGCAGGTTACCATAACTTAA | 0.936 |
| ATACCACGGTGATCGTGAGGTCGTTGATACTAAC | 0.931 |
| TCTGCTAGGTCAGTTGGTCAGCTTACGAGCTGCC | 0.14 |
| TCGAGTAGGTTAGTCGGGACATTCAGCCAACATA | -0.141 |
| GCAGACAGGTGAAACGCAGGTAAGTCAGGGTGGC | -0.502 |
| GCAGACAGGTGAAACGCCGGTAACTCAGGGTGGC | -0.313 |
| TCATATAAGTAAATGCTAGGTGAAAGTCCGATCT | 0.645 |
| TCATATAGGTAAAGGTGATAGTCGAACGATATGA | 0.539 |
| CCTTACGGGTCAACGTTATAGCACGGGTGGTACG | 2.99 |
| TAGCCTAGGTCAGATCGGGCCAGTACACGCTATA | 0.718 |
| AGAACGAGGCCACGCTGAGTTGATAGCAGAGTAG | -0.809 |

test system: LXRb homodimer (NR concentration 270 nM); assay: as above
How it was run: as §1

| Sequence | PBM binding z-score |
| --- | --- |
| TGTAGTTGGTCAAAGGTCACACACTCGAAATGCG | 1.98 |
| GCGACTGGGGCACCAGCAGGTTACCATAACTTAA | -1.41 |
| CCTATTAGTTGACCATAAGGGCAACCGGAGCTCG | 0.814 |
| CCTACTGGGCCCTCAGGTCATTGATATCAACGTT | -0.368 |
| AACTCTAGGTAAAGTTCAGTGAAAGATCGATAGA | 0.134 |
| TCTATTAGTTGAAGCGCAACCGACGAGTCCGTTT | 0.082 |
| TCTATTAGTTTAAGGGCAACCGACGAGTCCGTTT | 0.433 |
| TAGCCTAGGTCAGATCGGGTCAGTATACGCTATA | -0.00739 |
| GCGACTGGGGCATCAGCAGATTACCATAACTTAA | -0.549 |
| TGTCAAAGTTCAAATGTAACGTAAGTATCCACAC | 3.48 |
| ATACCAAGCTGATCGTGAGGTCGTTGATACTAAC | -0.351 |
| CCCAGTAGGTTATGGGGCATTCAGGCAACGGTGA | -0.618 |
| TAGCCGAGGTCAGATCGGGCCAGTATACGCTATA | 0.611 |
| AATACAGGGTCATCGGAGGCCAGAGTACGCACAG | 1.28 |
| CCTTACGGGTCTCGAGGTTATAGCACGACGAGCG | -0.922 |
| CCTGCTAGGTCATAGTCAGCTAATCTACAGTATG | 0.153 |
| GCGGCTAGGTCAACTGATGGTCAGCTAAAGCTCG | -0.808 |
| CGTACAGGGTCAGCTAGGCCAGAGTAGGGACGGC | -0.514 |
| ATCTCAAGGTAACAAGTTCAGTGAAAGAGAGGAC | 0.9 |
| ATCTAAAGGTCGAGGTGAGTATAGAGAAAGGGAA | 1.17 |

| Sequence | PBM binding z-score |
| --- | --- |
| AGACAAAGTTCACTAGGTAACGTAAGATTCAGCT | 1.08 |
| CCTTACGGCTCACTGACAGGTTATAGCATTTGGA | -0.0562 |
| CGTCAGAGTTCAAGGTAACGTAACAGAAAGCAGC | 0.38 |
| ATCTCTAGGTAACTAAGTTCAGTGAATGCCGAAC | 0.792 |
| GCGACTGCGGCAAAGCAGGTTACCATAAGGTTGG | -1.51 |
| GCTGCTAGATCAGGTTGGTCAGCTAACGGGTACG | -0.822 |
| CCTCGGAGTACAGAAGGTCAGAGCTGTCCGCTTT | -0.164 |
| TTACCAAGGTGAAGGTCTTTGATCCCTCTGTAGA | -0.742 |
| TAGCCTAGGACATTCAGGGGCCAGTATAGAAAGC | -0.646 |
| GCGACTGGGGCATTAGCAGGTTACCATAACTTAA | -0.458 |
| ATACCACGGTGATCGTGAGGTCGTTGATACTAAC | -0.0132 |
| TCTGCTAGGTCAGTTGGTCAGCTTACGAGCTGCC | 0.216 |
| TCGAGTAGGTTAGTCGGGACATTCAGCCAACATA | -1.03 |
| GCAGACAGGTGAAACGCAGGTAAGTCAGGGTGGC | -0.938 |
| GCAGACAGGTGAAACGCCGGTAACTCAGGGTGGC | -0.77 |
| TCATATAAGTAAATGCTAGGTGAAAGTCCGATCT | 0.419 |
| TCATATAGGTAAAGGTGATAGTCGAACGATATGA | -0.129 |
| CCTTACGGGTCAACGTTATAGCACGGGTGGTACG | -0.125 |
| TAGCCTAGGTCAGATCGGGCCAGTACACGCTATA | -0.385 |
| AGAACGAGGCCACGCTGAGTTGATAGCAGAGTAG | -0.992 |
